SMILES strings stand for the structures. The whole screen tested about 140,000 compounds, of which about 1,400 (1%) were called active. This excerpt belongs to a sample that is enriched for actives. A number with no mark means an inactive call. Rule as the data show it: active = inhibition above about 17%; inactive = the rest.

These results are taken from PubChem BioAssay AID793 (The Scripps Research Institute Molecular Screening Center, 2007).

Sequence of Neuropeptide Y receptor type 2 (Homo sapiens) (P49146 whole entry, looked up): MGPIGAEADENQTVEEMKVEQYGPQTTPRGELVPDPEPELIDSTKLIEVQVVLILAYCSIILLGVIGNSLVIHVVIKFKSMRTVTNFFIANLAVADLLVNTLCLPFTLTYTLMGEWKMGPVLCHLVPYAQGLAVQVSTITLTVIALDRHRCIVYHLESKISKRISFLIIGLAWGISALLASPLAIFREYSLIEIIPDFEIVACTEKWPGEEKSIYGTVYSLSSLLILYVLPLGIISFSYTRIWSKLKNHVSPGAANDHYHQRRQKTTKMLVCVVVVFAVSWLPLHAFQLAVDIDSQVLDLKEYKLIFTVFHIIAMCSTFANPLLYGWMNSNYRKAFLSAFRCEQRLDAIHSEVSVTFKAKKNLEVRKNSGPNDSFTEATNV

This assay concerns the target Neuropeptide Y receptor type 2 (Homo sapiens) (UniProt P49146). Nature of the assay: NPY-Y2 receptor antagonists, primary screen, cell-based (AID 793).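 Also: 0% = vehicle with agonist challenge and 100% = reference antagonist with challenge.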 The following applies: NPY-Y2 expressing cells, antagonist mode; at 2.7 µM; stronger effect = higher value.
Broadly, the inhibition is the change of the read-out against control, counted positive when it falls. On to `O=C(CCN1C(=O)c2ccccc2C1=O)Nc1ccncc1`, for which the inhibition is 1.5%.
With `Cc1ccc(CC(=O)Nc2ccc(OC(F)F)c(Cl)c2)cc1C`, the inhibition is 1.54%.
For `Cc1ccc(S(=O)(=O)NCCSc2ccccc2)cc1[N+](=O)[O-]` the value was 13.3%.
In the case of `c1ccc(-c2cc3c(NCC4COc5ccccc5O4)ncnc3s2)cc1` (stereo not given), the inhibition was 22.8% (active).
In the case of `COC(=O)c1cc(C(=O)CSc2nc(C)cc(C)n2)ccc1O`, the inhibition is 4.06%.
The same measure for `CCn1nc(C)c(/C=N/NC(=O)Cc2ccc(Cl)cc2)c1C`: 2.23%.
For `Cc1ccc(C)c2[nH]c(=O)c(CCNC(=O)c3cccs3)cc12` the value was 2.37%; for `CCCC(=O)Nc1ccc(Cl)c(NC(=O)c2ccc(Br)o2)c1`, -1.21%; for `CCn1cc(CNC(=O)c2cc([N+](=O)[O-])c(C)c([N+](=O)[O-])c2)cn1`, 2.2%.
Take `NC(=O)COc1ccc2c3c(c(=O)oc2c1)CCCCC3`: the inhibition was 0.83%.
For `O=C(O)/C(=C/c1cccnc1)NC(=O)c1ccccc1` the value was 0.95%.
The same measure for `Brc1ccc(-c2csc(N/N=C/c3ccc4c(c3)OCO4)n2)cc1`: -1.38%; for `Cc1ccc(NC(=O)CCOc2ccccc2)cc1S(=O)(=O)Nc1ccccc1Cl`: 0.14%; for `O=C(CCCCCNC(=O)c1ccccc1)N/N=C/c1ccccc1`: -0.13%.
With `CCCc1[nH]nc2c1C(c1c(C)nn(-c3ccccc3)c1Cl)C(C#N)=C(N)O2` (stereo not given), the inhibition is 0.27%.
Turning to `COc1ccc2c(c1)C(C)=CC(C)(C)N2C(=O)Nc1ccccc1`, the inhibition was 0.85%.
For `CC(C)N1C(=O)N(c2ccccc2)C(C)(O)CC1(C)C` (stereo not given) the value was -1.03%.
With `CCOc1ccc(C(=O)Nc2nccs2)cc1[N+](=O)[O-]`, the inhibition is -0.69%.
With `Cc1ccc(/C=N/NC(=O)c2sccc2OCc2ccc(F)cc2)cc1`, the inhibition is 25.7% (active).
Consider `Cc1nc(SCc2ccc(F)cc2)c([N+](=O)[O-])[nH]1`, for which the inhibition is 6.36%.
In the case of `O=C(COC(=O)Cn1cnc2ccccc21)Nc1cccc2c1C(=O)c1ccccc1C2=O`, the inhibition is 4.37%.
The same measure for `Cc1ccc(C2=NN(C)c3nc4ccccc4n3C2)cc1`: 18.8% (active); for `COc1ccccc1N(C(=O)Cn1nnc2ccccc21)C(C(=O)NCc1ccco1)c1ccc(C)o1` (stereo not given): 26.2% (active).
For `CCCOC(=O)c1ccc(N2C(=O)c3ccccc3C2=O)cc1` the value was -1.24%; for `CCOC(=O)c1ccc(N/C(=N/S(=O)(=O)c2ccccc2)c2ccccc2)cc1`, 0.02%.
On to `COc1cccc(NC(=O)CC(c2ccc(OC(C)C)cc2)c2ccccc2OC)c1` (stereo not given), for which the inhibition was 4.56%.
On to `Cc1cccc(OCC(O)Cn2c(=N)n(CCN3CCOCC3)c3ccccc32)c1` (stereo not given), for which the inhibition was 19.8% (active).
Turning to `COc1ccccc1C(=O)Nc1ccc(NC(=O)c2ccco2)c(C)c1`, the inhibition was -1.27%.
The same measure for `O=S(=O)(Cc1cc(Sc2ccccc2)nc(-c2ccccc2)n1)c1ccccc1`: 32.1% (active); for `COc1ccc(-c2noc(CSc3ccc(C)cc3)n2)cc1`: 16.5%; for `CCNc1ccc(C(=O)OCC(=O)N2c3ccccc3NC(=O)C2(C)C)cc1[N+](=O)[O-]`: 0.27%.
The same measure for `Cc1ccsc1C(=O)N/N=C/c1ccc([N+](=O)[O-])cc1`: 1.67%; for `COc1cc2c3c(c1)/C(=C1/SC(=S)NC1=O)C(=O)N3C(C)(C)C=C2C`: -1.35%; for `O=C(CC(=O)N/N=C\c1cccc(Cl)c1Cl)NCc1ccccc1`: 13.3%.
The same measure for `COc1ccc(Cl)cc1-n1c(C)cc(C(=O)OCC(=O)N2CC(=O)Nc3ccccc32)c1C`: -0.44%; for `CCOc1cc(CNCc2ccccn2)ccc1OCC(=O)NC(C)(C)C`: 2.66%.
As to `CN(C)CCNC(=O)/C(=C/c1cccc([N+](=O)[O-])c1)NC(=O)c1ccccc1`, the inhibition is 1.28%.
The same measure for `Cc1cc(C)nc(NC(=O)c2cccc([N+](=O)[O-])c2)c1`: 2.05%; for `COC(=O)c1ccc(CSc2nc3cc(Cl)ccc3o2)cc1`: 21.5% (active).
For `COCCn1c(-c2ccc(OC)c(OC)c2)nc2ccccc21` the value was 1.52%.
The same measure for `CC(NC(=O)c1cccc2ccccc12)c1ccc2c(c1)CCCC2` (stereo not given): 5.32%.
In the case of `OCC(CO)(CO)NCc1ccc(-c2ccccc2)cc1`, the inhibition was 4.54%.
As for `C=CCSc1nc2c(c(=O)[nH]1)C(C(C)C)C(C#N)=C(N)O2` (stereo not given), the inhibition is 121% (active).
The same measure for `O=C(N/N=C/c1ccc(Br)o1)c1cncc(Br)c1`: 0.35%.
For `O=C(CN1C(=O)NC2(CCCCCC2)C1=O)NCc1cccs1` the value was -3.2%; for `Cc1ccc(C(=O)CS(C)(=O)=O)cc1`, 4.03%; for `Cn1c(=O)c2c(nc(SCC(=O)Nc3ccccc3N3CCCCC3)n2C)n(C)c1=O`, 3.41%.
For `COc1cccc(-c2ccc(C#N)c(SCC(=O)NCCc3ccc(Cl)cc3)n2)c1` the value was 18.3% (active); for `O=C(CCN1C(=O)c2ccccc2C1=O)NNC(=O)c1ccc(Cl)cc1Cl`, 0.71%.
As for `COc1ccc(NC(=O)/C(Cl)=C(/Cl)S(=O)Cc2ccc(C)cc2)cn1` (stereo not given), the inhibition was 52% (active).
Take `C=CCNCCCCOc1ccccc1`: the inhibition was 28.3% (active).
In the case of `COc1ccc(/C=C/C(=O)c2cc(Br)ccc(=O)c2O)cc1`, the inhibition was 5.15%.
Consider `CN(Cc1ccccc1)Cc1ccccc1F`, for which the inhibition was 1.28%.
On to `O=C(Nc1cccc(S(=O)(=O)N2CCCCC2)c1)c1ccc2c(c1)OCO2`, for which the inhibition was 3.64%.
The same measure for `CCC(C)(C)NC(=O)c1cc([N+](=O)[O-])ccc1N1CCCCC1`: 0.52%.
Turning to `COc1ccc(NC(C(=O)Nc2cccc(C(C)=O)c2)c2ccccc2)cc1` (stereo not given), the inhibition was -1.54%.
For `CCCC(O)(CCC)C(=O)NN(C(=O)CCl)c1cccc(C)c1`, the inhibition was 8.32%.
Take `COCCCNCCOCCOc1ccc(Cl)cc1Br`: the inhibition was 3.88%.
For the molecule `COc1ccc(/C(N)=N/OC(=O)Cc2ccccc2)cc1`, the inhibition is 4.03%.
For `CCOc1cccc(SCc2noc(C(=O)NC(C)C)c2C(=O)O)c1` the value was 6.09%.
The same measure for `CCC1=NN(C(=O)Cc2ccc([N+](=O)[O-])cc2)C(O)(c2ccc(Br)cc2)C1` (stereo not given): 4%.
The same measure for `CN(C)c1ccc(/C=N/NC(=O)c2ccc(Cn3cc(Br)cn3)o2)cc1`: -0.65%; for `O=C(Nc1ccccc1)N1CCN(Cc2ccccc2)CC1`: 0.29%.
Consider `Cc1ccc(C(C(=O)NCc2ccco2)N(CC2CCCO2)C(=O)Cn2nnc3ccccc32)cc1` (stereo not given), for which the inhibition was 5.64%.
On to `COc1ccc(C(=O)CSc2nnc(COc3ccccc3)n2Cc2ccco2)cc1`, for which the inhibition was 16.4%.
On to `O=C(Nc1ccc(N2C(=O)c3cccc4cccc(c34)C2=O)cc1)c1ccc(N2CCCCC2)c([N+](=O)[O-])c1`, for which the inhibition was 0.97%.
The same measure for `O=C(Nc1c2c(nn1-c1ccc(F)cc1)CS(=O)C2)C12CC3CC(CC(C3)C1)C2` (stereo not given): 2.38%.
The same measure for `O=C(COC(=O)c1cc([N+](=O)[O-])ccc1NCc1ccccc1)NC1CCCCC1`: 5.74%; for `COc1ccc2c(c1)C(C)=CC(C)(C)N2C(=O)CNCc1ccc2c(c1)OCO2`: 26.6% (active); for `Cc1nc2ccccc2cc1C(=O)N/N=C/c1ccc([N+](=O)[O-])cc1`: -0.48%.
As to `Cc1ccc(Cn2c(NC(=O)c3ccco3)nc3ccccc32)cc1`, the inhibition is 15.8%.
As to `CCCC/S(C)=N/S(=O)(=O)c1ccc(C)cc1` (stereo not given), the inhibition is 1.98%.
Take `O=C(Nc1ccccc1N1CCN(c2ccccc2)CC1)c1cccc(F)c1`: the inhibition was 19.2% (active).
For `Cc1ccc(S(=O)(=O)NNC(=O)Nc2cccc3ccccc23)cc1` the value was 1.93%; for `CCOC(=O)/C(C#N)=C/c1ccc(N2CCN(Cc3ccccc3)CC2)cc1`, 5.28%.
`Cc1ccc(C(=O)N/C(=C/c2cccnc2)C(=O)O)cc1`: the inhibition was 2.3%.
For `O=C(CN1C(=O)NC(Cc2ccccc2)(Cc2ccccc2)C1=O)NCC1CCCCC1` the value was 80.5% (active); for `CCCCOc1ccc(C(=O)NCc2ccncc2)cc1`, -1.04%.
As to `c1cncc(-c2nnc3n2C2(CCCCC2)Cc2ccccc2-3)c1`, the inhibition is 1.77%.
On to `C/C(=N\NS(=O)(=O)c1ccc(Br)cc1)c1cccs1`, for which the inhibition is 3.39%.
As to `CCOc1ccc(C(O)Cn2c(=N)n(CCN3CCCCC3)c3ccccc32)cc1` (stereo not given), the inhibition was 18.8% (active).
For `COC(=O)c1ccc(CSc2nncn2C)cc1` the value was 3.48%; for `Cc1cc(=O)oc2cc(OCC3CC(c4ccccc4Cl)=NO3)ccc12` (stereo not given), 10.7%.
For `CC(=O)Oc1ccc2c(C)c(CC(C)O)c(=O)oc2c1` (stereo not given) the value was 2.41%.
Take `COc1ccc(NS(=O)(=O)c2ccc(NC(=S)NC(=O)/C=C/c3ccc(C)cc3)cc2)nn1`: the inhibition was 3.45%.
For `O=C1CC(c2cccc(Cl)c2)CC(O)=C1C=Nc1ccccc1` (stereo not given) the value was 18.4% (active); for `CCOC(=O)NCc1ccc2c(c1)OCO2`, 4.28%; for `CC12CN(Cc3ccccc3)CC(C)(CN(Cc3ccccc3)C1)C2=NO`, 28.4% (active).
On to `CC(=O)NC(C)c1nc2ccccc2n1Cc1ccccc1F` (stereo not given), for which the inhibition was 2.02%.
As for `CNC(=S)N/N=C/c1ccc(OCc2ccccc2)c(Br)c1`, the inhibition is 6.18%.
Take `O=C(Nc1ccccc1N1CCCCC1)c1cccc(F)c1`: the inhibition is 8.36%.
As for `CC1CCN(C(=S)NC2CC3CCC2C3)CC1` (stereo not given), the inhibition is 1.13%.
Regarding `COc1ccc2[nH]c3c(=O)n(Cc4ccco4)cnc3c2c1`, the inhibition is 3.41%.
The same measure for `CCC/C=C(\CCC)C(NC(=O)Cc1ccccc1)c1ccc(C(=O)OC)cc1` (stereo not given): 20.7% (active); for `c1ccc2c(c1)OCC(CNc1ncnc3nc[nH]c13)O2` (stereo not given): -0.22%.
